Measured values as given in the supplement of paper PMC10037445.
Values joined by “and” are separate entries in the source; they are usually repeats but may differ in a detail not shown here. Equal entries are not always repeated. In all, about 2,900 compounds were measured (“NF-kB SEAP reporter activity, fold change vs agonist alone”: median about 0.99, highest 2% from about 2.6 on). This excerpt belongs to a sample that is enriched for the highest values.

Key:
[1] = test system: RAW-Dual; assay: NF-kB SEAP reporter activity, fold change vs agonist alone; cytotoxicity flag (confluency mask): not cytotoxic; higher = enhanced NF-kB activity
How it was run: (§1)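 Reporter activity is given as fold change relative to agonist-alone wells. To measure it, 50 nL of library stock was pin-tooled onto RAW-Dual macrophages (50,000 cells/well, DMEM, 384-well plates), a PRR agonist followed 1 h later, and cells stayed at 37 °C, 5% CO2. Twenty hours on, supernatant was assayed for IRF (QuantiLuc luminescence) and NF-κB (QuantiBlue, 620 nm absorbance), and wells under 70% of agonist-control IncuCyte confluency in both mask sets were marked cytotoxic.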

[2] = test system: RAW-Dual; assay: NF-kB SEAP reporter activity, fold change vs agonist alone; higher = enhanced NF-kB activity; settings: library stock concentration (final ~1000-fold dilution): 10 mM
How it was run: as §1

[3] = test system: RAW-Dual; assay: NF-kB SEAP reporter activity, fold change vs agonist alone; cytotoxicity flag (confluency mask): cytotoxic (confluency <70% of control); higher = enhanced NF-kB activity
How it was run: as §1

[4] = agonist: ODN 1826 (TLR9) 0.5 ug/mL
[5] = agonist: Pam2CSK4 (TLR2/6) 0.1 ug/mL
[6] = agonist: Pam3CSK4 (TLR2/1) 0.1 ug/mL
[7] = cytotoxicity flag (confluency mask): not cytotoxic, agonist: Imiquimod (TLR7) […]
[8] = cytotoxicity flag (confluency mask): not cytotoxic, agonist: MPLA (TLR4) […]
[9] = cytotoxicity flag (confluency mask): cytotoxic (confluency <70% of control), agonist: Imiquimod (TLR7) […]
[10] = cytotoxicity flag (confluency mask): cytotoxic (confluency <70% of control), agonist: MPLA (TLR4) […]

## CCN(CC)C(=O)Nc1ccc(OCC(O)CNC(C)(C)C)c(C(C)=O)c1.Cl (stereo unspecified) (library stock concentration (final ~1000-fold dilution): 10 mM)
[1]; agonist: LPS (TLR4) 0.1 ug/mL
  NF-kB SEAP reporter activity: 3.5
[1]; [4]
  NF-kB SEAP reporter activity: 2.46
[1]; [5]
  NF-kB SEAP reporter activity: 1.6
[1]; [6]
  NF-kB SEAP reporter activity: 3.15

## CCN(CC)C(=O)Nc1ccc(OCC(O)CNC(C)(C)C)c(C(C)=O)c1.Cl (stereo unspecified)
[2]; [7]
  NF-kB SEAP reporter activity: 2.4
[2]; [8]
  NF-kB SEAP reporter activity: 2.24

## CC(C)(C)NCC(O)COc1cccc2c1CCC(=O)N2.Cl (stereo unspecified)
[2]; [7]
  NF-kB SEAP reporter activity: 1.02
[2]; [8]
  NF-kB SEAP reporter activity: 1.07

## CCCC(=O)Nc1ccc(OCC(O)CNC(C)C)c(C(C)=O)c1.Cl (stereo unspecified) (library stock concentration (final ~1000-fold dilution): 10 mM)
[1]; agonist: LPS (TLR4) 0.1 ug/mL
  NF-kB SEAP reporter activity: 1.54
[1]; [4]
  NF-kB SEAP reporter activity: 1.08
[1]; [5]
  NF-kB SEAP reporter activity: 1.11
[1]; [6]
  NF-kB SEAP reporter activity: 1.16

## Cl.N=c1ccn2c(n1)OC1C(O)C(CO)OC12 (stereo unspecified)
[2]; [7]
  NF-kB SEAP reporter activity: 1.8
[2]; [8]
  NF-kB SEAP reporter activity: 1.42

## Cl.N=c1ccn2c(n1)OC1C(O)C(CO)OC12 (stereo unspecified) (library stock concentration (final ~1000-fold dilution): 10 mM)
[1]; agonist: LPS (TLR4) 0.1 ug/mL
  NF-kB SEAP reporter activity: 1.33
[1]; [4]
  NF-kB SEAP reporter activity: 1.89
[1]; [5]
  NF-kB SEAP reporter activity: 1.4
[1]; [6]
  NF-kB SEAP reporter activity: 1.83

## Brc1ccc(CCCCn2ccnc2)cc1 (library stock concentration (final ~1000-fold dilution): 10 mM)
[1]; agonist: LPS (TLR4) 0.1 ug/mL
  NF-kB SEAP reporter activity: 0.672 and 0.736
[1]; [4]
  NF-kB SEAP reporter activity: 0.566 and 0.595
[1]; [5]
  NF-kB SEAP reporter activity: 0.493 and 0.552
[1]; [6]
  NF-kB SEAP reporter activity: 0.585 and 0.645

## CN(C)C(=O)CCSC(SCCC(=O)O)c1cccc(C=Cc2ccc3ccc(Cl)cc3n2)c1 (stereo unspecified) (library stock concentration (final ~1000-fold dilution): 10 mM)
[1]; agonist: LPS (TLR4) 0.1 ug/mL
  NF-kB SEAP reporter activity: 1.5
[1]; [4]
  NF-kB SEAP reporter activity: 1.12
[1]; [5]
  NF-kB SEAP reporter activity: 0.936
[1]; [6]
  NF-kB SEAP reporter activity: 0.945

## CN(C)C(=O)CCSC(SCCC(=O)O)c1cccc(C=Cc2ccc3ccc(Cl)cc3n2)c1 (stereo unspecified)
[2]; [7]
  NF-kB SEAP reporter activity: 0.973
[2]; [8]
  NF-kB SEAP reporter activity: 1.05

## CNC(=O)c1ccccc1Nc1nc(Nc2ccc(N3CCOCC3)cc2OC)ncc1Cl
[2]; [7]
  NF-kB SEAP reporter activity: 0.466
[2]; [8]
  NF-kB SEAP reporter activity: 0.594

## Cc1cc(N2CCOCC2)cc2[nH]c(-c3c(NCC(O)c4cccc(Cl)c4)cc[nH]c3=O)nc12 (stereo unspecified) (library stock concentration (final ~1000-fold dilution): 10 mM)
[1]; agonist: LPS (TLR4) 0.1 ug/mL
  NF-kB SEAP reporter activity: 0.682
[1]; [4]
  NF-kB SEAP reporter activity: 3.16
[1]; [5]
  NF-kB SEAP reporter activity: 0.436
[1]; [6]
  NF-kB SEAP reporter activity: 0.595

## CNC(=O)c1ccccc1Nc1nc(Nc2ccc(N3CCOCC3)cc2OC)ncc1Cl (library stock concentration (final ~1000-fold dilution): 10 mM)
[1]; agonist: LPS (TLR4) 0.1 ug/mL
  NF-kB SEAP reporter activity: 0.332
[1]; [4]
  NF-kB SEAP reporter activity: 0.296
[1]; [5]
  NF-kB SEAP reporter activity: 0.134
[1]; [6]
  NF-kB SEAP reporter activity: 0.246

## Cc1cc(N2CCOCC2)cc2[nH]c(-c3c(NCC(O)c4cccc(Cl)c4)cc[nH]c3=O)nc12 (stereo unspecified)
[2]; [7]
  NF-kB SEAP reporter activity: 2.06
[2]; [8]
  NF-kB SEAP reporter activity: 0.802

## Cc1cc(N2CCOCC2)ccc1Nc1nc(NC2CCCCC2)c2nc[nH]c2n1
[2]; [7]
  NF-kB SEAP reporter activity: 0.925
[2]; [8]
  NF-kB SEAP reporter activity: 1.04

## Cc1cc(N2CCOCC2)ccc1Nc1nc(NC2CCCCC2)c2nc[nH]c2n1 (library stock concentration (final ~1000-fold dilution): 10 mM)
[1]; agonist: LPS (TLR4) 0.1 ug/mL
  NF-kB SEAP reporter activity: 1.44
[1]; [4]
  NF-kB SEAP reporter activity: 0.814
[1]; [5]
  NF-kB SEAP reporter activity: 1
[1]; [6]
  NF-kB SEAP reporter activity: 0.926

## Cl.NC12CC3CC(CC(C3)C1)C2
[2]; [7]
  NF-kB SEAP reporter activity: 0.884
[2]; [8]
  NF-kB SEAP reporter activity: 1.08

## Cl.NC12CC3CC(CC(C3)C1)C2 (library stock concentration (final ~1000-fold dilution): 10 mM)
[1]; agonist: LPS (TLR4) 0.1 ug/mL
  NF-kB SEAP reporter activity: 1.03
[1]; [4]
  NF-kB SEAP reporter activity: 0.798
[1]; [5]
  NF-kB SEAP reporter activity: 0.873
[1]; [6]
  NF-kB SEAP reporter activity: 1.02

## Nc1ccccc1NC(=O)c1ccc(CNc2nccc(-c3cccnc3)n2)cc1
[2]; [9]
  NF-kB SEAP reporter activity: 2.7
[2]; [10]
  NF-kB SEAP reporter activity: 2.58

## Nc1ccccc1NC(=O)c1ccc(CNC(=O)OCc2cccnc2)cc1 (library stock concentration (final ~1000-fold dilution): 10 mM)
[1]; agonist: LPS (TLR4) 0.1 ug/mL
  NF-kB SEAP reporter activity: 1.22
[1]; [4]
  NF-kB SEAP reporter activity: 1.02
[1]; [5]
  NF-kB SEAP reporter activity: 1.07
[1]; [6]
  NF-kB SEAP reporter activity: 1.14

## Nc1ccccc1NC(=O)c1ccc(CNc2nccc(-c3cccnc3)n2)cc1 (library stock concentration (final ~1000-fold dilution): 10 mM)
[3]; agonist: LPS (TLR4) 0.1 ug/mL
  NF-kB SEAP reporter activity: 5.7
[3]; [4]
  NF-kB SEAP reporter activity: 3.2
[3]; [5]
  NF-kB SEAP reporter activity: 0.984
[3]; [6]
  NF-kB SEAP reporter activity: 1.9

## Nc1ccccc1NC(=O)c1ccc(CNC(=O)OCc2cccnc2)cc1
[2]; [7]
  NF-kB SEAP reporter activity: 0.921
[2]; [8]
  NF-kB SEAP reporter activity: 1.06

## Cc1ccc(NC(=O)c2ccc(CN3CCN(C)CC3)cc2)cc1Nc1nccc(-c2cccnc2)n1 (library stock concentration (final ~1000-fold dilution): 10 mM)
[1]; agonist: LPS (TLR4) 0.1 ug/mL
  NF-kB SEAP reporter activity: 1.23
[1]; [4]
  NF-kB SEAP reporter activity: 0.212
[1]; [5]
  NF-kB SEAP reporter activity: 1.55
[1]; [6]
  NF-kB SEAP reporter activity: 1.42

## Cc1ccc(NC(=O)c2ccc(CN3CCN(C)CC3)cc2)cc1Nc1nccc(-c2cccnc2)n1
[2]; [7]
  NF-kB SEAP reporter activity: 1.31
[2]; [8]
  NF-kB SEAP reporter activity: 1.69

## O=P(O)(O)Oc1cccc2ccccc12 (library stock concentration (final ~1000-fold dilution): 10 mM)
[1]; agonist: LPS (TLR4) 0.1 ug/mL
  NF-kB SEAP reporter activity: 1.05
[1]; [4]
  NF-kB SEAP reporter activity: 0.917
[1]; [5]
  NF-kB SEAP reporter activity: 1.16
[1]; [6]
  NF-kB SEAP reporter activity: 0.879

## O=P(O)(O)Oc1cccc2ccccc12
[2]; [8]
  NF-kB SEAP reporter activity: 1.08

## O=C(/C=C/c1cncc(F)c1)c1c(-c2ccccc2)c2cc(Cl)ccc2[nH]c1=O (library stock concentration (final ~1000-fold dilution): 10 mM)
[3]; agonist: LPS (TLR4) 0.1 ug/mL
  NF-kB SEAP reporter activity: 0.257
[3]; [4]
  NF-kB SEAP reporter activity: 0.212
[3]; [5]
  NF-kB SEAP reporter activity: 0.0981
[3]; [6]
  NF-kB SEAP reporter activity: 0.253

## O=C(/C=C/c1cncc(F)c1)c1c(-c2ccccc2)c2cc(Cl)ccc2[nH]c1=O
[2]; [9]
  NF-kB SEAP reporter activity: 0.157
[2]; [10]
  NF-kB SEAP reporter activity: 0.259
